Assay outcomes from PubChem.
A selection: hits, their analogues and other compounds. The true share with any hit is near 2.4%.
MEKK2 mut-MEK5 – MEK5 binding signal on mutant MEKK2 PB1, primary screen, biochemical, multiplex bead flow cytometry, Alexa488-MEK5; Alexa488-MEK5 binding to MEKK2 mutant; percent response, % at 10 µM; AID 1530, 2009; 290,000 tested, 0.35% active; in the data active means percent response above about 24%, passing the limit was not always enough
Arbovirus anti – antivirals against arbovirus infection, primary screen, cell-based, full library, 10K replicate subset. arbovirus infection cell-based antiviral screen. inhibition, % at 10 µM. 200,000 tested, 0.37% active. AID 1251, 2008; in the data active means inhibition above about 30%
MEKK2 WT-MEK5 – modulators of MEK5 binding to wildtype MEKK2, primary screen, biochemical, multiplex bead flow cytometry, Alexa488-MEK5 | Alexa488-MEK5 binding to MEKK2 WT; actives lie on both sides | binding response (% of control), % at 10 µM | 290,000 tested, 1.1% active | AID 1531, 2009; in the data active means binding response below about 67% or above about 130%
MEKK3 PB1 HTS – modulators of MEKK3-MEK5 PB1 binding, primary screen, biochemical, wildtype MEKK3, multiplex bead flow cytometry, Alexa488-MEK5. Mitogen-activated protein kinase kinase kinase 3 (Homo sapiens), Q99759. bead-based flow cytometry, Alexa488-MEK5 binding to MEKK3; actives lie on both sides; 0 = blocked by unlabeled MEK5, 100 = vehicle. binding response (% of control), % at 10 µM. 290,000 tested, 1.4% active;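 active means binding response more than 3 SD above or below the average of its plate-row segment, actives on both sides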;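 further: Alexa488 bead fluorescence after subtracting the streptavidin-only scavenger bead signal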
Target sequence (Q99759 whole entry, looked up): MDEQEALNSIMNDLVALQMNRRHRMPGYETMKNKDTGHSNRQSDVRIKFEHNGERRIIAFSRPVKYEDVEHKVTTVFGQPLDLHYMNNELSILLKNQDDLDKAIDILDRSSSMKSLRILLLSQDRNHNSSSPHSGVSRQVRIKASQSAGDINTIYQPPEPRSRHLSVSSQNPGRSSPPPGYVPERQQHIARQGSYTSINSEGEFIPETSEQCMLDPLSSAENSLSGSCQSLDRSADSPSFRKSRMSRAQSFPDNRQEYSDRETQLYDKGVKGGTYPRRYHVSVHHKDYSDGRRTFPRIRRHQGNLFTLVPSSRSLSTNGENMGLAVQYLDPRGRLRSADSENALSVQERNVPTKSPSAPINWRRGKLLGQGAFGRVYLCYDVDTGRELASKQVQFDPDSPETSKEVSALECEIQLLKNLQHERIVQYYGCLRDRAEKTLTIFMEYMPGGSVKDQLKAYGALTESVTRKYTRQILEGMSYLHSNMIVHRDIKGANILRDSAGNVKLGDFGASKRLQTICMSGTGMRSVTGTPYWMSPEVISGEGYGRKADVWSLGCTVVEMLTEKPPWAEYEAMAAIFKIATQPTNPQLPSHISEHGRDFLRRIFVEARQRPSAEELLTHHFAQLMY
Pf gamet viab – late stage P. falciparum gametocyte viability inhibitors, primary screen, ATP luminescence, HTS. 150,000 tested, 0.065% active. inhibition, % at 10.9 µM. AID 743093, 2013. P. falciparum stage V gametocytes, 24 h;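 active means inhibition above the mean plus 3 SD of compounds within the control limits, set per campaign, cut at about 38% in these data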;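 further: 0% = DMSO wells and 100% = medium only without gametocytes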
MEKK2wt confirm – modulators of MEK5 binding to wildtype MEKK2, confirmation, biochemical, single concentration, multiplex bead flow cytometry; Alexa488-MEK5 binding to MEKK2 WT; actives lie on both sides; shares compounds with MEKK3 PB1 HTS; 5,900 tested, 2.4% active; binding response (% of control), % at 10 µM; in the data active means binding response below about 16% or above about 210%; inactive means in between
MEKK2mut confirm – mutant MEKK2 PB1-MEK5 binding signal retest – biochemical, single concentration, multiplex bead flow cytometry, confirmation; shares compounds with MEKK3 PB1 HTS; Alexa488-MEK5 binding to MEKK2 mutant; percent response, % at 10 µM; 5,900 tested, 2% active; AID 1893, 2009; in the data active means percent response mostly above about 71%, no sharp cut-off; inactive means mostly below about 38%;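 further: higher means compound restores mutant binding toward wildtype level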
MEKK3 confirm – MEKK3 wild-type PB1 binding to MEK5, inhibitors, confirmation, biochemical, bead multiplex flow cytometry, single concentration, wildtype; Alexa488-MEK5 binding to MEKK3; hits give low values; binding response (% of control), % at 10 µM; AID 1894, 2009; 5,900 tested, 1.8% active; shares compounds with MEKK3 PB1 HTS;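 active means binding response below 72% of control, or above a set upper limit, though filed actives all read lower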;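 further: 100% = DMSO only wells and 0% = binding blocked by excess unlabeled MEK5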
Active calls of the source: *; / = no result given; [ ] = remark or other dose.

SMILES | MEKK2 mut-MEK5 | Arbovirus anti | MEKK2 WT-MEK5 | MEKK3 PB1 HTS | Pf gamet viab | MEKK2wt confirm | MEKK2mut confirm | MEKK3 confirm
COc1cc(NC(=O)CCC(=O)OCCCC(F)(F)C(F)(F)F)nc(OC)n1 | -7.0 | -1.8 | 93.0 | 93.0 | 10.7 | / | / | /
C=CCn1c(SCC(=O)Nc2ccc(OC)cc2)nnc1-c1cnccn1 | 9.0 | / | 106.0 | 104.0 | / | / | / | /
Cc1ccc(SSc2cc(C)ccc2N)c(N)c1 | / | / | / | / | -19.4 | / | / | /
Cc1nc(SCC(O)CO)c([N+](=O)[O-])[nH]1 (centres undefined) | 16.0 | -2.5 | 138.0* | 112.0 | 20.7 | 99.0 | -2.0 | 97.0
O=C(Nc1ccc(Cl)cn1)c1ccc2c(Cl)c3c(nc2c1)CCC3 | -13.0 | / | 47.0*[inhibitor] | 40.0*[inhibitor] | 0.4 | 79.0 | -19.0 | 70.0*
CCOC(=O)c1c(CC(C)C)csc1/N=C/C1C(=O)CCCC1=O | -3.0 | 5.1 | 95.0 | 97.0 | / | / | / | /
CCOC(=O)c1ccc(-n2c(O)c(/C=N/NC(=O)C3COc4ccccc4O3)c3ccccc3c2=O)cc1 (centres undefined) | 5.0 | -23.2 | 98.0 | 99.0 | -2.9 | / | / | /
CCCCC1=CC2=C(c3ccco3)C(=O)C(C)(OC(=O)c3ccc(OC)cc3)C(=O)C2=CN1Cc1ccc2c(c1)OCO2 (centres undefined) | 1.0 | / | 138.0* | 120.0 | / | 83.0 | -9.0 | 87.0
COC(=O)c1cc(OC)c(OC)cc1NC(=S)N1CCN(c2ccccc2)CC1 | -21.0 | -1.4 | 2.0*[inhibitor] | 1.0*[inhibitor] | / | 102.0 | -2.0 | 103.0
COc1ccc(CN2CC(C(=O)NCCCN3CCCCCC3)CC2=O)cc1 (centres undefined) | 19.0 | -0.1 | 137.0* | 103.0 | / | 119.0 | 37.0 | 104.0
COc1cccc(Nc2ccc(Nc3cccc(OC)c3)nn2)c1 | 76.0* | -1.7 | 172.0* | 113.0 | 4.9 | 108.0 | 2.0 | 103.0
CN(C)CCCNc1cc(C(C)(C)C)nc2c(-c3ccccc3)cnn12 | 22.0 | / | 156.0* | 88.0 | -1.9 | 168.0 | 51.0 | 103.0
O=C(CSc1nnc(-c2ccc(OC(F)F)cc2)o1)NCc1cccs1 | 7.0 | -1.6 | 105.0 | 103.0 | -4.5 | / | / | /
CC1CCN(Cc2ccc(NC(=O)C3CCN(c4nnc(-n5cccc5)s4)CC3)cc2)CC1 | 78.0* | -20.9 | 231.0* | 105.0 | / | 186.0 | 62.0 | 108.0
CC(C)(C)NC(=O)COc1ccc(CNCc2cccs2)cc1 | -27.0 | 3.2 | -1.0*[inhibitor] | 2.0*[inhibitor] | / | 109.0 | 9.0 | 102.0
CC(C)n1cnc2c(N(C)c3ccccc3)nc(N(CCN(C)C)Cc3ccccc3)nc21 | 22.0 | / | 175.0* | 114.0 | 2.0 | 137.0 | 7.0 | 103.0
CN(C)CCNC(=O)c1ccc2c(=O)n(Cc3ccc(Cl)cc3)c(=S)[nH]c2c1 | 25.0* | / | 138.0* | 111.0 | / | 115.0 | 10.0 | 105.0
NCCSc1c(-c2ccc(F)cc2)[nH]c2ccccc12 | 1.0 | / | 107.0 | 94.0 | -6.5 | / | / | /
O=C(N/N=C/c1cc(Cl)c(O)c(Cl)c1)c1cc2c(ccc3ccccc32)o1 | 5.0 | / | 98.0 | 102.0 | / | / | / | /
CCC(=O)c1ccc(OCC(O)CN2CCN(C(c3ccccc3)c3ccccc3)CC2)cc1 (centres undefined) | 18.0 | 4.7 | 158.0* | 105.0 | -6.0 | 114.0 | 8.0 | 103.0
O=C1c2c([N+](=O)[O-])cc([N+](=O)[O-])cc2S(=O)N1Cc1ccccc1 (centres undefined) | -9.0 | 3.3 | 89.0 | 101.0 | 8.0 | / | / | /
CCOc1ccc(/C=C2/Sc3ccc(C(=O)NCC4CCCO4)cc3N(C)C2=O)cc1OC (centres undefined) | 0.0 | / | 104.0 | 104.0 | / | / | / | /
NC(=O)C1CCN(C(=O)NC(=O)c2ccccc2)CC1 | 2.0 | / | 100.0 | 101.0 | / | / | / | /
COc1ccc(/C=N/N=C2/NC(=O)C(CC(=O)O)S2)cc1OCc1ccccc1Cl (centres undefined) | 0.0 | -16.0 | 109.0 | 146.0* | / | 106.0 | 13.0 | 109.0
